The source of these data is PubChem BioAssay AID1851 (National Center for Advancing Translational Sciences (NCATS), 2009).

Values joined by “and” are separate entries in the source; they are usually repeats but may differ in a detail not shown here. Identical values can stand only once. About 2,600 (16%) of roughly 16,000 compounds were called active. Another 20% or so got no clear call; they are omitted. Calls follow the shape of the dose curve; as a rule, active = well fitted curve in the direction sought with a large enough effect; inconclusive = small, poorly fitted or top-dose-only effect, or effect the other way; inactive = no such curve, though single readings can be large or run the other way. The entries come from a sample that favours actives as a whole.
% is scaled to controls: 0 for no effect and ±100 for the full control effect.

Chain of Cytochrome P450 2D6 (Homo sapiens) (P10635 whole entry, looked up): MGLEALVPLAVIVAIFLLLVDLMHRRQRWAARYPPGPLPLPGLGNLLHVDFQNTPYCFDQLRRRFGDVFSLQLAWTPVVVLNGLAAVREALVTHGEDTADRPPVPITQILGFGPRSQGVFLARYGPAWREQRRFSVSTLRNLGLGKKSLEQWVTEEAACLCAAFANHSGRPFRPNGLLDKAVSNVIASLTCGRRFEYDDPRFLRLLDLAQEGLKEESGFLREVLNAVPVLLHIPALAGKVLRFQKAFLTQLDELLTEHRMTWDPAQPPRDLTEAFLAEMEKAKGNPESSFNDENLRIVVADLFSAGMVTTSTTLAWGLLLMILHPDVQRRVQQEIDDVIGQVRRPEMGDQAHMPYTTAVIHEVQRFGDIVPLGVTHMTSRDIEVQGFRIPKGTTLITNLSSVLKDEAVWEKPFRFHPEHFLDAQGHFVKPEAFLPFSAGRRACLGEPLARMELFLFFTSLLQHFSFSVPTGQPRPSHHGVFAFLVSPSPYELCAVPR

This experiment has as its target Cytochrome P450 2D6 (Homo sapiens) (UniProt P10635). Description: Cytochrome panel assay with activity outcomes. The note with it: recombinant CYP, pro-luciferin dealkylation, luminescence, p450-cyp2d6; series mostly up to 57.1 µM.
Turning to `COC(=O)c1c(C)ccc2c(O)c3c(cc12)C(=O)c1c2c(cc(O)c1C3=O)[C@@]1(C)O[C@@](C)(O2)[C@@H](O)[C@H](N(C)C)[C@H]1O`, the activity, negative = inhibition was -17.5% [at 11.4 µM] (inactive).

For `O=C(O)c1cc[c]([Hg][S]c2ncnc3nc[nH]c23)cc1`, the concentration at half-maximal activity (AC50) was 1 µM (active).

Take `C[C@H]1C(=O)O[C@@H]2CCN3CC=C(COC(=O)[C@@](C)(O)[C@@]1(C)O)[C@H]23`: the activity, negative = inhibition is 6.81% [at 25.6 µM] (inactive).

As for `C[N+](C)(C)CCCCCC[N+](C)(C)C`, the AC50 result was “inactive”.

For the compound `COc1c2c(cc3c1OCO3)CCN(C)C2`, the AC50 is 3.98 µM (active).

Regarding `CN1C2C=C3C(C#N)=C(N)C(C#N)(C#N)[C@H](c4c(F)cccc4F)[C@H]3C1CC2` (stereo partly drawn), the AC50 result is “inactive”.

Regarding `Clc1ccccc1-c1cncnc1NCCc1cnc[nH]1`, the AC50 was 3.98 µM (active).

As to `NCCP(=O)(O)O`, the activity, negative = inhibition was 19.4% [at 11.4 µM] (inactive).

In the case of `C[C@@]12CC[C@H](O)C[C@@H]1CC[C@H]1[C@H]2CC[C@@]2(C)[C@@H](C3=CC(=O)OC3)CC[C@]12O`, the AC50 entry is “inactive”.

On to `CCN1C[C@@]2(COC)CC[C@H](OC)[C@]34[C@@H]1[C@]1(OCO[C@@]15C[C@@H](OC)C1C[C@H]3[C@H]5[C@@H]1OC)[C@H](O)[C@@H]24`, for which the AC50 entry is “inactive”.

As to `COc1ccc(C(=O)O[C@H]2CC[C@@]3(C)[C@H]4CC[C@H]5[C@]3(C[C@]3(O)[C@H]6CN7C[C@H](C)CC[C@H]7[C@](C)(O)[C@]6(O)[C@H](O)C[C@]53O)O[C@]24O)cc1OC`, the activity, negative = inhibition is 13.4% [at 11.4 µM] (inactive).

Regarding `C[C@]12CC[C@@H]3C(=CCc4cc(O)ccc43)[C@@H]1CCC2=O`, the AC50 entry was “inactive”.

As to `c1ccc(C2CC2)c(OCC2=NCCN2)c1`, the half-maximal activity concentration (AC50) was 25.1 µM (active) and 5.01 µM (active).

For `C[C@@]12C(=O)OC(=O)[C@@]1(C)[C@H]1CC[C@@H]2O1`, the AC50 result was “inactive”.

For the compound `N/C(=N\N=C/c1ccc(-c2ccc(O)c(C(=O)O)c2)o1)N[N+](=O)[O-]`, the AC50 entry was “inactive”.

For the compound `COc1ccc(C[C@H]2NC[C@H](O)[C@@H]2OC(C)=O)cc1`, the AC50 is 7.94 µM (active).

Take `COc1ccc(NC(=O)N2CCCC3(CCN(C(=O)Oc4ccccc4)CC3)C2)cc1`: the AC50 result is “inactive”.

For `N[C@@H](Cn1ccc(=O)n(Cc2ccc(C(=O)O)cc2)c1=O)C(=O)O`, the AC50 result is “inactive”.

Turning to `c1csc(CN2CCC3(CCNCC3)CC2)n1`, the AC50 result was “inactive”.

`Cc1o[nH]c(=O)c1C[C@@H](N)C(=O)O`: the AC50 entry is “inactive”.

Turning to `O=C(CCCN1CCC2(CC1)C(=O)N(Cc1cccc(F)c1)CN2c1ccccc1)c1ccc(F)cc1`, the half-maximal activity concentration (AC50) is 3.16 µM (active).

With `COc1cc2c(c(OC)c1OC)-c1ccc(O)c(=O)cc1[C@H](N)CC2`, the AC50 entry was “inactive”.

Regarding `COc1cc2c(cc1OC)[C@H](C)NCC2`, the AC50 entry is “inactive”.

As to `O=[N+]([O-])c1ccc(N2CCNCC2)cc1NC1CC1`, the AC50 entry was “inactive”.

Regarding `O=C(O)c1ccccc1Nc1cccc(C(F)(F)F)c1`, the AC50 entry was “inactive”.

For the compound `NP(N)(=O)NC(=O)c1ccc(F)cc1`, the AC50 entry was “inactive”.

With `c1ccc(CN2CCN(Cc3ccc4c(c3)OCCO4)CC2)cc1`, the AC50 was 12.6 µM (active).

Take `C(#CCN1CCCC1)CN1CCCC1`: the AC50 entry was “inactive”.

`COc1ccccc1CN1CCCC2(CCN(C(=O)Oc3ccccc3)CC2)C1`: the AC50 was 3.98 µM (active).

For the compound `C[N+]1(C)CCN(c2ccccc2)CC1`, the AC50 result was “inactive”.

For the compound `COC(=O)NC/C=C\c1nc(CC/C=C\C(=O)O[C@H]2C[C@H]3CC(=O)O[C@@H](/C=C\CC(C)C)C[C@@H]4CC[C@H](C)[C@H](C[C@@H](OC)C[C@H](C2)O3)O4)co1`, the activity, negative = inhibition was -6.57% [at 11.4 µM] (inactive).

In the case of `C[C@]12CC[C@@H]3[C@H](CCC4=CC(=O)CC[C@]43C)[C@]1(O)CC[C@@]2(O)C(=O)CO`, the activity, negative = inhibition was 16.3% [at 11.4 µM] (inactive).

`N#Cc1ccc(CN2CCCC3(CCN(C(=O)Oc4ccccc4)CC3)C2)cc1`: the AC50 entry was “inactive”.

For `CC1=CC(=O)C2=C(C)C[C@@H](O)[C@@H]3[C@@H](OC(=O)[C@H]3C)[C@H]12`, the AC50 entry is “inactive”.

Regarding `COc1ccc2c(c1)CN([C@H](C)[C@@H]1CC[C@@H]3[C@H]4CC[C@H]5C[C@@H](O)CC[C@@]5(C)[C@H]4CC[C@]31C)CO2`, the AC50 is 3.16 µM (active).

As to `COCCCn1c(N)c(C(=O)Nc2sc3c(c2C(=O)OC)CCCC3)c2nc3ccccc3nc21`, the AC50 result was “inactive”.

For `N=C(N)SCc1ccc(Cl)c2ccccc12` (tested in a mixture with another compound), the AC50 was 3.16 µM (active).

As to `CN(C)CCC=C1c2ccccc2CCc2ccccc21`, the AC50 is 7.94 µM (active).

Consider `C[C@]12N[C@H](Cc3ccccc31)c1ccccc12`, for which the AC50 result was “inactive”.

For `CCCN1CCC[C@@H]2Cc3[nH]ncc3C[C@H]21`, the AC50 entry is “inactive”.

Consider `O[C@@H]1[C@H](O)[C@H]2[C@@H](O)CCN2C[C@@H]1O`, for which the AC50 result was “inactive”.

For the compound `O=C(O)C(C(=O)O)P(=S)(S)c1ccccc1` (stereo not drawn), the activity, negative = inhibition is 8.23% [at 11.4 µM] (inactive).

Take `NC(=NCc1ccc(Cl)cc1)SCCCc1cnc[nH]1`: the AC50 is 12.6 µM (active).

As for `NO`, the AC50 result was “inactive”.

Turning to `Cn1cccc1CNCCc1ccccc1`, the AC50 is 2.51 µM (active).

As to `CP(=O)(O)CCCN`, the AC50 result is “inactive”.

With `Oc1ccc2c3c1O[C@H]1c4oc5ccccc5c4C[C@]4(O)[C@H](C2)N(CC2CC2)CC[C@@]314`, the AC50 was 1.26 µM (active).

As to `CC1=C2[C@@H]3OC(=O)[C@@H](C)[C@@H]3CC[C@]2(C)C=CC1=O`, the AC50 entry is “inactive”.

For the compound `CC(=O)O[C@H]1CC[C@@]2(C)[C@@H](CC[C@H]3[C@H]2CC(=O)[C@]2(C)[C@@H]3C[C@@H](N3CC3)[C@H]2C(C)=O)C1`, the activity, negative = inhibition is -8.74% [at 11.4 µM] (inactive).

On to `c1cc(C2N3CCCN2CC3)ccn1` (stereo not drawn), for which the activity, negative = inhibition is 15.8% [at 11.4 µM] (inactive).

`O=C1C=C2C=C[C@H]3C[C@@]2(O1)[C@H]1CCCCN31`: the AC50 entry was “inactive”.

Regarding `CN(C)CCCc1c[nH]c2ccccc12`, the activity, negative = inhibition is -8.71% [at 11.4 µM] (inactive).

For the compound `CCCCN1C(=O)/C(=C\c2ccco2)C(=O)N(CCc2ccccc2)C1=O`, the AC50 result is “inactive”.

Take `C[C@@H]1O[C@H]1P(=O)(O)O`: the AC50 entry is “inactive”.

`c1ccc(N2CC3(CCNCC3)C2)cc1`: the AC50 entry is “inactive”.

As for `COC(=O)Nc1nc2ccc(C(=O)c3cccs3)cc2[nH]1`, the AC50 result was “inactive”.

Take `N#Cc1ccc(CN2CCC3(CC2)CCN(C(=O)Oc2ccccc2)CC3)cc1`: the AC50 result is “inactive”.

For the compound `CN=C(NC#N)NCCSCc1nc[nH]c1C`, the AC50 entry is “inactive”.

On to `CCCC[N+]12CCC(CC1)C(C(=O)c1cccs1)C2` (stereo not drawn), for which the AC50 is 0.282 µM (active).

Regarding `CO[C@H]1[C@H](O)[C@H](O[C@@H]2[C@H](Oc3cccc4c(O)c5c(=O)oc6ccc(C)c7c(=O)oc(c34)c5c67)O[C@@H](C)[C@H](O)[C@H]2O)O[C@@H](C)[C@@H]1O`, the activity, negative = inhibition is 19.6% [at 11.4 µM] (inactive).

As for `CC(C)CN1CC[C@@]2(CCCN(C(=O)Oc3ccccc3)C2)C1`, the AC50 was 6.31 µM (active).

Turning to `Cc1ccc(OP(=O)(Oc2ccc(C)cc2)N2C=Cc3ccccc3[C@H]2C#N)cc1`, the activity, negative = inhibition is -6.26% [at 11.4 µM] (inactive).

Take `O=C(CCN1CC2CCC(CC2)C1)c1cccs1`: the AC50 is 2 µM (active).

For `Cn1c(O)c(C(=N)COc2ccccc2)c(=O)n(C)c1=O`, the AC50 entry is “inactive”.

As for `O=C(CNS(=O)(=O)c1ccc(Br)s1)N1CCC2(CC1)OCCO2`, the AC50 result was “inactive”.

For the compound `COc1ccc(C(=O)NC2CC3CCCC(C2)N3CC(C)C)cc1OC` (stereo not drawn), the AC50 is 4.47 µM (active).

As to `O=C(O)Cc1cccnc1C(=O)O`, the AC50 entry was “inactive”.

Consider `NC(N)=NS(=O)(=O)c1ccc(N)cc1`, for which the AC50 entry is “inactive”.

As to `COc1ccc2[nH]cc(CCN)c2c1`, the AC50 entry was “inactive”.

Turning to `CN1CC[C@@]2(CCCN(C(=O)Oc3ccccc3)C2)C1`, the AC50 entry is “inactive”.

As for `C[C@@H]1O[C@@H](O[C@H]2C[C@@H](O)[C@@]3(CO)[C@H]4[C@H](O)C[C@]5(C)[C@@H](C6=CC(=O)OC6)CC[C@]5(O)[C@H]4CC[C@@]3(O)C2)[C@@H](O)[C@H](O)[C@H]1O`, the activity, negative = inhibition was -4.25% [at 11.4 µM] (inactive).

Turning to `CNC[C@H](O)c1ccc(OC(=O)C(C)(C)C)c(OC(=O)C(C)(C)C)c1`, the AC50 entry is “inactive”.

Turning to `COCOc1ccc(Br)cc1C(=O)/C=C\c1ccc2c(c1)OCO2`, the AC50 was 3.16 µM (active).

As to `CCCCc1nc2ccccc2c(=O)n1-c1ccc(Cl)cc1[N+](=O)[O-]`, the AC50 entry is “inactive”.

Consider `CC(=O)[C@@H]1CC[C@H]2[C@H]3CC[C@H]4C[C@@H](O)CC[C@]4(C)[C@@H]3CC[C@]12C`, for which the AC50 entry was “inactive”.

`O=S1(=O)N(CCN2CC=C(c3c[nH]c4cc(F)ccc34)CC2)c2cccc3c2N1CCC3`: the AC50 is 0.2 µM (active).

Turning to `NC(=O)c1ccc(C(=O)Nc2ccc([As](=O)(O)O)cc2)cc1`, the activity, negative = inhibition was -0.507% [at 11.4 µM] (inactive).

Consider `CS(=N)(=O)CC[C@@H](N)C(=O)O` (stereo partly drawn), for which the AC50 result is “inactive”.

Turning to `CC(C)NC(=O)N1CCCC2(CCN(C(=O)Oc3ccccc3)CC2)C1`, the AC50 result is “inactive”.

`C[C@@]12CC[C@H]3[C@@H](CCC4=CC(=O)CC[C@]43C)[C@H]1CC[C@H]2C(=O)CO`: the activity, negative = inhibition was 10.6% [at 25.6 µM] (inactive).

For `c1cc(CN2CCC3(CCNCC3)CC2)ccn1`, the AC50 result is “inactive”.

On to `c1ccc2c(c1)OC[C@@H](C1=NCCN1)O2`, for which the AC50 is 0.631 µM (active).

For the compound `CC(C)CNCCc1ccccn1`, the activity, negative = inhibition was -13.8% [at 11.4 µM] (inactive).

As to `NC[C@H](O)c1ccc(O)cc1`, the AC50 entry is “inactive”.

For `CC(C)(C)C(=O)CP(=O)(O)O`, the activity, negative = inhibition was -2.59% [at 11.4 µM] (inactive).

As to `CN1[C@H]2CC(=O)C[C@@H]1[C@@H](O)C2`, the AC50 entry was “inactive”.

As to `c1ccc2c(c1)[I+]c1ccccc1-2`, the AC50 is 3.98 µM (active) and 794 nM (active).

`Cc1ccc(S(=O)ON2CCC(C(=O)O)(c3ccccc3)CC2)cc1` (stereo not drawn): the activity, negative = inhibition was 20.9% [at 11.4 µM] (inactive).

As a reminder, the AC50 is the concentration giving half of the maximal activity seen.
